Experimental data reported in PubChem BioAssay AID1920062 (Sanford-Burnham Center for Chemical Genomics, 2024).
Among all 370,000 compounds or so, about 400 (0.11%) were called active. This is one part of a sample in which actives are shown more often than they occur.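 Rule for the calls: active = activation at 10 µM reaching about 35% in either raw or pattern-adjusted values (limit read from the data); inactive = the rest.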

biological target: Atrial natriuretic peptide receptor 2 (Homo sapiens) (UniProt P20594); experiment: GC-B stimulated cGMP production enhancers – HEK293 GC-B cells, cGMP TR-FRET, EC30 CNP, primary screen (AID 1920062); conditions: at 10 µM, active compounds read high, 0% at EC30 CNP, 100% saturating CNP
Sequence (P20594 whole entry, looked up): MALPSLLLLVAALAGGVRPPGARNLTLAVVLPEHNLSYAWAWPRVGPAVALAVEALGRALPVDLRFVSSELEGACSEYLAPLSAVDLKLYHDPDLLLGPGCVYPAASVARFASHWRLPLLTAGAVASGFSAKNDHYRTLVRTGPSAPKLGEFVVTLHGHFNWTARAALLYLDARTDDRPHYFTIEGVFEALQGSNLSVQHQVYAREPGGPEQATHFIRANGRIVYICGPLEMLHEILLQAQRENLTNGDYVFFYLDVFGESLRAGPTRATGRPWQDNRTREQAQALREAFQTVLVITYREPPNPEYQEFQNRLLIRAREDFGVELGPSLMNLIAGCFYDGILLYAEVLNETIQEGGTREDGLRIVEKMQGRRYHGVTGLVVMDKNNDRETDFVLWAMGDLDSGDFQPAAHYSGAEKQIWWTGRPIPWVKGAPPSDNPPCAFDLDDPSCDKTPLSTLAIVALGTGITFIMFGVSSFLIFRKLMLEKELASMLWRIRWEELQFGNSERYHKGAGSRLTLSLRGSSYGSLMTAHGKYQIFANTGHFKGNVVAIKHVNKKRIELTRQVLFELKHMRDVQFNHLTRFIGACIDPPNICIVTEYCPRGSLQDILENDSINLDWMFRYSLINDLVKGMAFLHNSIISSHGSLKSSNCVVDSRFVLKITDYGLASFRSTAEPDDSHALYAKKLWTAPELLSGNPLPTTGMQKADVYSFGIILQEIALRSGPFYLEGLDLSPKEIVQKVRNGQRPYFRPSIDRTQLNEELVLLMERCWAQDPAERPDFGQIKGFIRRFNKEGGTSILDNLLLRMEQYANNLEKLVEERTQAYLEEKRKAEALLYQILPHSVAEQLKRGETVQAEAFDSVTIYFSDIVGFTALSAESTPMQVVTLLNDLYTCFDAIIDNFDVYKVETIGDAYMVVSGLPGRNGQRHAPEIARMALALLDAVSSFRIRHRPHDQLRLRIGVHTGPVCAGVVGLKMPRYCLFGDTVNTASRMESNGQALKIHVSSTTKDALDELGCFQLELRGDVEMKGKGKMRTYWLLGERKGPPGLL

activation, active:
COc1cc(/C=C2/C(=O)ON=C2C)ccc1OCc1cccc(F)c1 38.1%
CN(C)C(=O)c1cccc(-c2cnc3sc(NCc4ccc5c(c4)OCO5)nn23)c1 43%
COc1ccc(S(=O)(=O)N2CCOCC2)cc1NC(=O)CSc1nnc(NC2CC2)s1 56.9%
CC(=O)Nc1cc(-c2cccc(CO)c2)cn2c(-c3cccc(C(F)(F)F)c3)cnc12 36.8%

activation, inactive:
CCNC(=O)C1(C)CCN(C(=O)c2ccccc2)C1 (configuration not stated) 1.62%
CS(=O)(=O)N(CC(=O)N1CCN(c2cccc(Cl)c2)CC1)c1ccccc1 -0.13%
CCOC(=O)C1(Cc2ccccc2C)CCCN(C(=O)CN2C(=O)CSC2=O)C1 (configuration not stated) 1.31%
CN(C)c1nc2n(c(=O)n1)CCO2 4.05%
COc1cccc2cc(C(C)N(CCCN3CCOCC3)C(=O)Nc3ccc(Cl)cc3)oc12 (configuration not stated) 2.29%
Cc1ccc(NC(=O)CSCC(=O)N2CCOCC2)cc1 2.72%
O=C(OCC(=O)N1CCCCCC1)c1cnc(Cl)c(Cl)c1 4.57%
CC(=O)Nc1ccc(/C(C)=N/NC(=O)CN(c2ccccc2Br)S(C)(=O)=O)cc1 1.02%
CCOCCCNC(=O)C(NC(=O)c1ccc(=O)[nH]c1)c1ccc(Cl)cc1 (configuration not stated) -0.69%
NC(=O)C[n+]1cccc(C(N)=O)c1 -0.67%
CC(=O)Nc1cc(-c2ccccc2F)cn2c(-c3cccc(C(F)(F)F)c3)cnc12 3.33%
COC(=O)[C@]1(Cc2ccccc2)N[C@H](CN(C)S(=O)(=O)c2ccc(F)cc2)[C@@H]2C(=O)N(Cc3ccccc3)C(=O)[C@@H]21 -3.49%
CC1=NN(/C(=N\c2nnc(C)s2)Nc2ccccc2)[C@H](c2ccc(C)cc2)S1 -13.9%
COc1cc(CNc2ncn[nH]2)ccc1OCc1ccccc1C -2.6%
CC(C)C(NC(=O)c1c(F)cccc1F)C(=O)NNC(=O)c1ccccc1 (configuration not stated) 3.58%
Cc1ccc(C(=O)N2CCCC2)c(F)c1F 0.58%
O=Cc1c(Cl)cccc1Cl -13.9%
Cc1cc(C)n(-c2nc(O)cc(=O)[nH]2)n1 6.13%
NC(=O)NC(=O)C(OC(=O)CCNS(=O)(=O)c1ccccc1)c1ccccc1 (configuration not stated) 0.79%
CC(C)OC(=O)c1sc2nc3c(cc2c1N)C(=O)CCC3 16.4%
Cc1oc2nc(SCC(=O)Nc3ccc(S(N)(=O)=O)cc3)nc(NC(=O)c3ccccc3)c2c1C -7.74%
CCN(CC(=O)NCc1cccs1)S(=O)(=O)c1ccc(NC(C)=O)cc1 5.26%
Nc1ncnc(Nc2cccc(Cl)c2Cl)n1 1.89%
CN1CCN(S(=O)(=O)c2ccc(NC(=O)C3CCCO3)cc2)CC1 (configuration not stated) 1.58%
O=C(NCc1cc(C(F)(F)F)cc(C(F)(F)F)c1)C1CC(c2cccc(F)c2)=NO1 (configuration not stated) 4.68%
CN(C(=O)CC(NC(=O)c1ccccc1)(c1ccccc1)c1ccccc1)c1ccccc1 -19.3%
O=C(COc1cccnc1[N+](=O)[O-])Nc1ccc(Cl)cc1F -6.77%
CC1=C(C(N)=O)C(c2ccc(F)cc2)n2nc(CCCO)nc2N1 (configuration not stated) 12.2%
OC(CCl)CCl -3.1%
CCN(C(=O)COC(=O)c1c(NC(C)=O)sc(C)c1C)C1CCS(=O)(=O)C1 (configuration not stated) -6.94%
C/C(COc1ccccc1)=N\NC(=O)c1nnn(-c2nonc2N)c1-c1ccc(C)cc1 -1.04%
N#Cc1ccccc1S(=O)(=O)N1CCN(Cc2c(O)ccc3ccccc23)CC1 2.67%
COc1ccc(C(CNC(=O)c2ccc(S(=O)(=O)Nc3ccccc3F)cc2)N(C)C)cc1 (configuration not stated) -0.81%
COc1ccc(C2c3ccc(O)cc3Oc3ncn(CCCO)c(=N)c32)cc1OC (configuration not stated) 2.6%
Cc1cc(C)c(C#N)c(SCc2ccc3c(c2)OCO3)n1 6.77%
COC(=O)c1cc(S(=O)(=O)N2CCN(C(=O)C3CCCO3)CC2)cn1C (configuration not stated) -2.49%
CC(C)(C)c1ccc(CSc2nnc(-c3cccs3)o2)cc1 3.23%
CCCCn1c(N)c(N(CC(C)C)C(=O)c2cccc(S(=O)(=O)N3CCN(C(C)=O)CC3)c2)c(=O)[nH]c1=O 4.82%
CCCCN(C)CCNC(=O)C1CCCN(S(=O)(=O)c2cccc3nsnc23)C1 (configuration not stated) 4.51%
COc1cccc(CNCCc2c[nH]c3ccccc23)c1OCc1ccccc1F -11.1%
CCn1c(CNC(=O)c2ccccc2)nnc1SCC(=O)N1CCN(c2ccccc2)CC1 1.17%
COc1ccc(C(=O)OC(C)C(=O)NC2CCCC2)cc1S(=O)(=O)N1CCOCC1 (configuration not stated) -5.5%
CC(=O)N1C(C)c2ccccc2C(C)(C)CC12CCCCC2 (configuration not stated) 1.32%
COc1ccc(-n2c(SCC(=O)Nc3ccc4c(c3)OCCO4)nnc2-c2ccc(Cl)cc2)cc1 -4.33%
CC(=O)Nc1ccc(Nc2ncnc3c2nnn3Cc2ccccc2Cl)cc1 -5.33%
COc1cc(C2C(N3C(=O)c4ccccc4C3=O)C(=O)N2c2ccc(C)c(C)c2)cc(OC)c1OC (configuration not stated) 3.45%
Cc1ccc(CSc2ccc(S(=O)(=O)N3CCCCC3)cn2)cc1 -1.29%
Cc1nnc(NC(=O)CSc2nc(C3CCCCC3)nc3ccccc23)s1 3.79%
O=C(Nc1ccccc1Cl)NC1(C(=O)N2CCOCC2)CCCCC1 0.64%
CCCCc1ccc(S(N)(=O)=O)cc1 1.33%
N#Cc1ccc(C(=O)Nc2nc(-c3cccs3)c(C(=O)C(F)(F)F)s2)cc1 -0.02%
O=C1CSC(c2cccc(F)c2)N1c1ccc(O)cc1 (configuration not stated) 2.71%
COC(=O)c1ccc2ccccc2c1OC1OC(CO)C(O)C(O)C1NC(C)=O (configuration not stated) 1.14%
Cc1ccc(S(=O)(=O)N2CCOCC2)cc1NC(=O)CSc1nnc(N)s1 -3.12%
C=C1C2C[C@H](O)C(C)(C)[C@@]2(O)[C@H](O)C[C@]23C[C@@](C)(O)[C@H](CC[C@H]12)[C@H]3O (some centres not stated) 5.08%
O=C(/C=C/[C@H]1O[C@@H](n2cnc3c(NC(=O)c4ccccc4)ncnc32)[C@H](O)[C@@H]1O)NCc1ccccc1 -3.16%
CCc1ccccc1S(=O)(=O)Cc1ccc(C(=O)NCCc2ccccc2)o1 2.27%
COc1ccc(OC)c(-n2nnnc2SCC(=O)Nc2cc(C)ccc2OC)c1 -3.61%
C=CCN(Cc1ccc2c(c1)OCO2)C(C#CC1CC1)C(C)(C)C (configuration not stated) -14.9%
Cc1nc(CNc2ncnc3ccc(-c4ccc5c(c4)OCO5)cc23)cs1 3.38%
COC(=O)[C@@H]1C[C@@]2(O)[C@H](O)[C@H](O)[C@H](O)C[C@H]2N1Cc1ccc(C)s1 6.96%
C=CCN(CC=C)C(=O)COC(=O)c1n[nH]c2ccccc12 -3.45%
CCOC(=O)N1CCN(C(=O)CN(C2CCCCC2)S(C)(=O)=O)CC1 6.88%
O=c1c2ccccc2c(-c2ccc(Br)cc2)nn1Cc1ccccc1 0.94%
Cc1ccccc1C1=NC(C(F)(F)F)(C(F)(F)F)c2c(n(-c3ccc(F)cc3)c(=O)[nH]c2=O)N1 -3.86%
CCCC(c1nnnn1C(C)(C)C)N1CCN(Cc2ccccc2)CC1 (configuration not stated) -1.17%
C=CCn1c(=O)c(C(=O)NCc2ccc3c(c2)OCO3)c(O)c2ccccc21 5.25%
CCOc1ccccc1N1CCN(C(=S)Nc2ccc(S(N)(=O)=O)cc2)CC1 0.9%
